Screen size: about 350,000 compounds; about 2,400 (0.69%) were called active. This excerpt belongs to a sample that is enriched for actives. Unmarked numbers belong to inactive results. Rule as the data show it: active = inhibition above about 41%; inconclusive = no clear call, values can overlap the other calls; inactive = below that.
assay: EBV LMP1-driven NF-kappaB luciferase reporter inhibitors, primary screen, cell-based, luminescence, single point (AID 504558); conditions: LMP1-induced NF-kappaB luciferase reporter cells, at 12.5 µM, hits give high values;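 also: 0% = neutral control wells and 100% = reference inhibitor control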

Compound	inhibition
CN(C)C(=O)Oc1ccc(NC(=O)N2CCOCC2)cc1	3.17%
Cc1ccc(-c2nn(CCC#N)cc2C(=O)O)cc1C	-6.4%
NCCc1c[nH]c2ccc(O)cc12	0.174%
c1cc2c(cc1[C@H]1OC[C@H]3[C@@H]1CO[C@@H]3c1ccc3c(c1)OCO3)OCO2	-19.4%
COC1C(O)C(C)OC(OC2CCC3(C=O)C(CCC4C3CCC3(C)C(C5=CC(=O)OC5)CCC43O)C2)C1O (stereo not given)	89.7% (active)
CN1CCN(Cc2ccc(OC(F)(F)F)cc2)CC1	-6.99%
CCC/C(=N\O)c1c[nH]c2ccccc12	-1.7%
CCOc1ccc(-c2cc(C)[n+](CCN(CC)CC)c(-c3ccc(OCC)cc3)c2)cc1	34.1%
CCN1C(=O)C(=Cc2c(C)n(CC(=O)NCC3CCCO3)c3ccccc23)C(=O)N(CC)C1=S (stereo not given)	0.11%
CCOC(=O)CC(SP1(=S)OCC2(CCCCO2)C(C2CCCCO2)O1)C(=O)OCC (stereo not given)	-9.32%
CN(C)CCN(CC1CCCN(Cc2ccccc2F)C1)C(=O)Cc1ccc(F)c(F)c1 (stereo not given)	-8.27%
O=C1C2(Cl)C3(Cl)C4(Cl)C(Cl)(Cl)C5(Cl)C3(Cl)C1(Cl)C5(Cl)C24Cl (stereo not given)	6.24%
COc1ccc2c(c1)[C@]13CCCCC1C(C2)N(C)CC3 (stereo not given in full)	-1.94%
CC(C)c1c(CN(C)C(C)Cc2ccccc2)n(C)n(-c2ccccc2)c1=O (stereo not given)	46.3% (active)
COc1cccc(-c2nc3ccc(N4CCN(C)CC4)cc3[nH]2)c1	55.9% (active)
CCCC[N+]1(C)C2CC(OC(=O)C(CO)c3ccccc3)CC1C1OC12 (stereo not given)	-0.864%
CC=C(C)C(=O)OC1CCN2CC=C(COC(=O)C(O)(C(C)OC)C(C)(C)O)C12 (stereo not given)	-5.68%
C[C@]12CC[C@H](O)C[C@H]1CC[C@@H]1C2CC[C@]2(C)[C@@H](C3=CC(=O)OC3)[C@@H](O)C[C@]12O (stereo not given in full)	37%
O=C(NCC1=C(c2ccc3ccccc3c2)C[C@@H]2CC[C@H]1N2Cc1ccco1)c1cccs1	1.8%
CN1CCN(c2cc(N3CCNCC3)ccc2[N+](=O)[O-])CC1	-3.51%
CCC(=O)OC(Cc1ccccc1)(c1ccccc1)C(C)CN(C)C (stereo not given)	0.604%
CC(=O)OC1C2(CC3N4C(=O)C5(CO)SSC4(CC31O)C(=O)N5C)OC(C)C(C)(C)C2=O (stereo not given)	86.8% (active)
O=C(c1ccccc1)C(O)(CN1CCCCC1)c1ccccc1 (stereo not given)	10.5%
CCC(C)(O)C(=O)OC1C(=O)OC2CC3C(C)=CC(=O)C(O)C3(C)C3C4(O)OCC23C1C(C)C4O (stereo not given)	93.7% (active)
Clc1cccc(Cl)c1Cl	-0.913%

Reference: PubChem BioAssay AID504558 (Broad Institute, 2011)
